Where “and” joins values, the source holds several entries; their conditions need not be identical. Identical values can stand only once. Results filed as inconclusive are left out. A number with no mark means an inactive call. Calls of active or inactive are those of the source. The call rests on the fitted dose curve; in most records, active means well fitted inhibition curve with a large enough effect; inconclusive means small, poorly fitted or top-dose-only effect; inactive means flat fitted curve, though single readings scatter. Where a SMILES comes first, the peptide text is derived from it. Bridges are numbered along the chain shown (N, C = ends). [ ]: non-standard residue; d: D form. The star is where a group is joined. X2 = CC[C@H](C)CCCCC(=O)*; Dab = NCC[C@H](N)C(=O)O
On the % scale 0 is the no-effect control and ±100 the full control effect; potency means the concentration at half of the fitted maximal effect.

For this test, the system named is KB-3-1. Put plainly: Cytotoxic Profiling of Annotated Libraries Using Quantitative High-Throughput Screening (AID 1296008). Further: nearly all actives have a fitted effect of over 60% in size. Conditions: Five cell lines viability, CellTiter-Glo ATP luminescence, 48-72 h; max response: stronger effect = lower value. The method, boiled down: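 Cytotoxicity was measured as CellTiter-Glo ATP luminescence, read after 10 min at room temperature. Compound treatment of the cells lasted 48 or 72 hr at 37 degrees Celsius in a qHTS format.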
A general note: Cellular ATP, detected with luciferase, serves as a proxy for viable cell number.
Consider `C=C1CC[C@@H]2[C@](C)(CO)[C@H](O)CC[C@@]2(C)[C@@H]1CC(=O)C1=CCOC1=O`, for which the max response was -15.5%.

On to `COc1cc2[nH]c(C)c(CCN3CCN(c4ccccc4)CC3)c2cc1OC`, for which the max response is -9.43%.

On to `Cc1cc(-n2c(=O)[nH]c(=O)n(C)c2=O)ccc1Oc1ccc(S(=O)(=O)C(F)(F)F)cc1`, for which the max response is 28.3%.

In the case of `CC(C)(C)CC(=O)OCC(=O)[C@@]12OC(C)(C)O[C@@H]1C[C@H]1[C@@H]3CCC4=CC(=O)C=C[C@]4(C)[C@@]3(F)[C@@H](O)C[C@@]12C`, the max response was 0.193%.

In the case of `C=CS(=O)(=O)O`, the max response was -7.41%.

Regarding `c1cnc2cc3c(cc2n1)[C@@H]1CNC[C@H]3C1`, the max response is -10.7%.

`CCOC(=O)Cc1cccc(-c2cc(CCCCCCc3ccc(O[C@H]4O[C@H](COC(C)=O)[C@@H](OC(C)=O)[C@H](OC(C)=O)[C@@H]4OC(C)=O)c(-c4cccc(CC(=O)OCC)c4)c3)ccc2O[C@H]2O[C@H](COC(C)=O)[C@@H](OC(C)=O)[C@H](OC(C)=O)[C@@H]2OC(C)=O)c1`: the max response is -10.9%.

`O=C1C(c2[nH]c3ccc(S(=O)(=O)O)cc3c2O)=Nc2ccc(S(=O)(=O)O)cc21`: the max response was 3.94% and -6.29%.

Take `CON=C1C[C@]2(C[C@@H]3C[C@@H](C/C=C(\C)C[C@@H](C)/C=C/C=C4\CO[C@@H]5[C@H](O)C(C)=C[C@@H](C(=O)O3)[C@]45O)O2)O[C@H](/C(C)=C/C(C)C)[C@H]1C`: the Potency is 20.6 µM (active).

For `C=Cc1ccccc1`, the max response was -0.236%.

With `O=C(Cn1cnnn1)N[C@@H]1C(=O)N2C(C(=O)O)=C(CSc3nncs3)CS[C@H]12`, the max response was -22.7% and -13.7%.

Consider `O=C(O)[C@@H](O)[C@H](O)[C@H](O)[C@@H](O)C(=O)O` (tested in a mixture with another compound), for which the max response is -0.35%.

Regarding `O=C(OCCO)c1ccccc1O`, the max response is -5.64%.

Consider `CCC(=O)O`, for which the max response was -11.1%.

`CCC(c1ccccc1)c1noc(CCN(CC)CC)n1` (stereo not given): the max response is -6.24%.

Consider `O=C(O)c1cccc(/C=C2/C[C@@H]3[C@@H](/C=C/[C@@H](O)C4CCCCC4)[C@H](O)C[C@@H]3O2)c1`, for which the max response was -0.588%.

On to `CN(C)Cc1ccccc1`, for which the max response is -10.5%.

Turning to `CCCCCCCCCCCCCCCC(=O)O[C@@H]1CC(C)=C(/C=C/C(C)=C/C=C/C(C)=C/C=C/C=C(C)/C=C/C=C(C)/C=C/C2=C(C)C[C@@H](OC(=O)CCCCCCCCCCCCCCC)CC2(C)C)C(C)(C)C1`, the max response is -27.5%.

`CC[C@H](C)CCCCC(=O)N[C@@H](CCN)C(=O)N[C@H](C(=O)N[C@@H](CCN)C(=O)N[C@H]1CCNC(=O)[C@H]([C@@H](C)O)NC(=O)[C@H](CCN)NC(=O)[C@H](CCN)NC(=O)[C@H](CC(C)C)NC(=O)[C@@H](CC(C)C)NC(=O)[C@H](CCN)NC1=O)[C@@H](C)O` (X2-[Dab]T[Dab][Dab][Dab][dL]L[Dab][Dab]T; lactam 4-C): the max response was -11.4%.

With `C[C@H]1C[C@H]2[C@@H]3CCC4=CC(=O)C=C[C@]4(C)[C@@]3(F)[C@@H](O)C[C@]2(C)[C@@]1(O)C(=O)CCl`, the max response is -8.19%.

Take `CC(C)C[C@@H](N)C(=O)N[C@H]1C(=O)N[C@@H](CC(N)=O)C(=O)N[C@H]2C(=O)N[C@H]3C(=O)N[C@H](C(=O)N[C@H](C(=O)O)c4cc(O)cc(O)c4-c4cc3ccc4O)[C@H](O)c3ccc(c(Cl)c3)Oc3cc2cc(c3O[C@@H]2O[C@H](CO)[C@@H](O)[C@H](O)[C@H]2O[C@H]2C[C@](C)(N)[C@H](O)[C@H](C)O2)Oc2ccc(cc2Cl)[C@H]1O`: the call was inactive.

Turning to `COCC1=C(C(=O)OC(C)OC(=O)OC(C)C)N2C(=O)[C@@H](NC(=O)/C(=N\OC)c3csc(N)n3)[C@H]2SC1` (stereo not given in full), the max response is -19.8% and -4.94%.

With `O=C(CO)[C@@H](O)[C@H](O)[C@H](O)CO`, the max response was -8.15%.

Turning to `CCC(C)[C@H]1O[C@]2(C=C[C@@H]1C)C[C@@H]1C[C@@H](C/C=C(\C)[C@@H](O[C@H]3C[C@H](OC)[C@@H](O[C@H]4C[C@H](OC)[C@H](NC(C)=O)[C@H](C)O4)[C@H](C)O3)[C@@H](C)/C=C/C=C3\CO[C@@H]4[C@H](O)C(C)=C[C@@H](C(=O)O1)[C@]34O)O2` (stereo not given in full), the Potency was 9.2 µM (active).

For the molecule `CC(=O)OC[C@H]1O[C@@H](O[C@H]2[C@H](O)[C@@H](OC(=O)c3ccccc3C(=O)O)[C@H](O)O[C@@H]2COC(C)=O)[C@H](O)[C@@H](OC(=O)c2ccccc2C(=O)O)[C@@H]1O`, the max response was -12.2%.

Turning to `C1CNCCN1`, the max response is -7.97%.

Take `CCCCCCCCCCCCCCCC(=O)OC[C@H](O)[C@H]1OC(=O)C(O)=C1O`: the max response was -14.1%.

As to `COc1ccc(C2NC(=S)N3C(c4ccc(OC)c(OC)c4)NC(=S)N23)cc1OC` (stereo not given), the max response is -2.1%.

As to `CN[C@@H]1CCc2[nH]c3ccc(C(N)=O)cc3c2C1`, the max response was -3.81%.

Take `O.O=C([O-])CC([S-])C(=O)[O-].[Au+].[Na+].[Na+]` (stereo not given): the max response is -7.82%.

Regarding `CCN(CC)c1ccc(N=Nc2ccc(S(=O)(=O)N(C)C)cc2)c(S(=O)(=O)NCC[n+]2ccccc2)c1`, the max response was -15.2%.

Take `Cc1c(O)cc2c(c1C)O[C@](C)(CCC[C@H](C)CCC[C@H](C)CCCC(C)C)CC2`: the max response is -6.57%.

Take `CCC(C)(C)OC(=O)N[C@@H](Cc1c[nH]c2ccccc12)C(=O)N[C@@H](CCSC)C(=O)N[C@@H](CC(=O)O)C(=O)N[C@@H](Cc1ccccc1)C(N)=O`: the max response was 0.713%.

As to `CC(=O)O[C@H]1C[C@@H]2CC[C@@H]3[C@H](CC[C@@]4(C)[C@H]3C[C@H](N3CC[N+](C)(C)CC3)[C@@H]4OC(C)=O)[C@@]2(C)C[C@@H]1N1CC[N+](C)(C)CC1`, the max response is -0.194%.

With `Cc1ccc(C2(O)CCN(CCCC(=O)c3ccc(F)cc3)CC2)cc1`, the max response is -11.9%.

Regarding `O=C[C@H](O)[C@@H](O)[C@H](O)[C@H](O)CO`, the max response was -5.79%.

Turning to `CCOC(=O)Nc1ccc2c(c1)N(C(=O)CN(C)C)c1ccccc1CC2`, the max response was -13.4%.

For the molecule `NCCC[C@H](N)C(=O)O`, the max response is -6.2%.

As to `O=C(Cn1c(=O)sc2ccc(Cl)cc21)N1CCN(CCO)CC1`, the max response was 2.82%.

Turning to `CC(=O)O[C@H]1CC(C)(C)CC2[C@]13CO[C@@]21CCC2[C@@]4(C)CC[C@H](O[C@@H]5OC[C@H](O[C@@H]6O[C@H](CO)[C@@H](O)[C@H](O)[C@H]6O[C@@H]6OC[C@@H](O)[C@H](O)[C@H]6O)[C@H](O)[C@H]5O[C@@H]5O[C@H](CO)[C@@H](O)[C@H](O)[C@H]5O)[C@@](C)(CO)C4CC[C@@]2(C)[C@]1(C)C[C@H]3O` (stereo not given in full), the max response is 4.15%.

The values are drawn from PubChem BioAssay (NCATS).
